In the library only some 19% were active in any assay of this set; here they are far more common.
TDP1 cell CPT = growth inhibition of DT40 Tdp1-/-;hTDP1 cells with camptothecin (screen for TDP1 inhibitors). chicken DT40 Tdp1-/-;hTDP1 cells + 20 nM CPT, ATP luminescence, 48 h. Potency, µM (highest dose often 46.2 µM), inactives show at the top dose activity change, negative = growth inhibition, usual class: inhibitors. hit rate 12% among 420,000. AID 686979; also: nearly all actives have a fitted effect of over 55% in size
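Chicken DT40 Tdp1-/- cells complemented with human TDP1, 400 cells/well, exposed to compounds plus 20 nM camptothecin for at least 48 h at 37 C; viability read as ATP content by CellTiter-Glo luminescence.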
KB-3-1 tox = kills parental KB-3-1 adenocarcinoma cells | KB-3-1 viability, CellTiter-Glo ATP luminescence, 72 h | Potency, µM (top dose mostly 46.1 µM), usual class: cytotoxic | hit rate 1.4% among 400,000 | AID 1347075; also: nearly all actives have a fitted effect of over 60% in size
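Cytotoxicity in the drug-sensitive parental line KB-3-1 was scored as loss of CellTiter-Glo luminescence following 72 h incubation with compound. Values come from curve fitting of normalized concentration-response data.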
KB-V1 MDR tox = KB-V1 MDR subline cytotoxicity; KB-V1 MDR cells viability, CellTiter-Glo, 72 h; hit rate 3.4% among 400,000; Potency, µM (highest dose often 46.1 µM), most hits filed as cytotoxic; also: nearly all actives have a fitted effect of over 60% in size
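KB-V1, DMEM (no phenol red) + 10% FBS; cpd pin-transferred, titration series; 72 h, 37 degrees C; CellTiter-Glo, luminescence. Data normalized, curve-fit.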
HT1080 IDH1KD tx = HT-1080 IDH1 knockdown cell toxicity (counter line) | Potency, µM (top dose mostly 46.1 µM), for inactives: top-dose activity, negative = toxicity, actives largely listed as cytotoxic | hit rate 2% among 360,000 | HT-1080 IDH1 knockdown viability, ATP luminescence, 48 h | AID 686971;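 also: 0% = DMSO wells and -100% = cell-free medium wells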
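Luminescent ATP read-out (CellTiter-Glo, 10 min at room temperature) after 48 h compound exposure at 37 °C gave viability of IDH1-knockdown HT-1080 cells. Activity was normalised to DMSO and cell-free wells, then fitted as concentration-response curves.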
HT1080-NT tox = kills 2HG-producing HT-1080-NT fibrosarcoma cells; HT-1080-NT fibrosarcoma viability, CellTiter-Glo ATP luminescence, 48 h; Potency, µM (titrated, usually from 46.1 µM), for the others: at the highest dose activity, negative = less viability, hits mostly cytotoxic; hit rate 1.6% among 360,000; AID 686970;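 also: NT is the 2HG producing partner of a matched IDH1 knockdown line; 0% = DMSO-treated cells and -100% = media-only wells without cells; nearly all actives have a fitted effect of over 55% in size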
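Read-out is CellTiter-Glo luminescence after 10 minutes at room temperature, following 48 hours' compound treatment of HT-1080-NT cells (750 cells/well, RPMI, 5% FBS, 37 degrees C).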
TDP1 cell noCPT = qHTS for Inhibitors of human tyrosyl-DNA phosphodiesterase 1 (TDP1): qHTS in cells in absence of CPT. DT40 Tdp1-/- hTDP1 cells, no CPT, ATP luminescence, 48 h. Potency, µM (series often up to 46.2 µM), for the others: at the highest dose activity change, negative = growth inhibition, most hits filed as inhibitors. hit rate 15% among 420,000. AID 686978, 2013; also: nearly all actives have a fitted effect of over 55% in size
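Luminescent ATP content (CellTiter-Glo) served as the growth readout. Knockout chicken DT40 cells expressing human TDP1 were exposed to compounds without camptothecin for a minimum 48 hr at 37 °C.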
The depositor's hits bear a star; i = inactive; u = inconclusive; x = no result shown; [ ] = dose if it differs, or a comment. Calls follow the shape of the dose curve; as a rule, active = well fitted curve in the direction sought with a large enough effect; inconclusive = small, poorly fitted or top-dose-only effect, or another doubt; inactive = no such curve, though single readings can be large; an effect the other way counts as inactive or inconclusive. Unless noted, % is scaled to controls: 0 for no effect and ±100 for the full control effect; potency is read from the fitted curve at half-maximal effect.

SMILES	TDP1 cell CPT	KB-3-1 tox	KB-V1 MDR tox	HT1080 IDH1KD tx	HT1080-NT tox	TDP1 cell noCPT
Cc1ccc(C(=O)c2c3ccccc3[n+]([O-])n2CCC(=O)O)cc1	-13%	i	i	-1%	15%	-4%
CNC(=O)C1CCC(Cn2c(=O)c3sccc3n(CC(=O)NCc3ccccc3)c2=O)CC1 (stereo unspecified)	u	i	i	x	x	u
Cc1nn(Cc2ccccc2)c(=O)c2nn(-c3ccc(Cl)cc3)c(C)c12	u	i	8.2µM*	1%	-1%	21µM*
CCOC(=O)c1cccc(Nc2c3c(nc4ccccc24)CCC3)c1	u	i	u	x	x	13µM*
Cc1oc(-c2ccccc2F)nc1CS(=O)(=O)CC(=O)NCCc1ccc(Cl)cc1	u	i	i	x	x	-27%
c1ccc(CSc2nnnn2-c2ccccc2)cc1	-20%	i	i	u	3%	0%
CC(C(=O)Nc1ccc(O)cc1)c1cccc(C(=O)c2ccccc2)c1 (stereo unspecified)	u	u	u	-23%	-9%	21µM*
C(=C\c1c[nH]c2ccccc12)/c1cc[n+](C2CCCCC2)cc1	-12%	i	i	x	x	u
N#CC1=C(N)NC(=S)C(C(N)=O)C1c1ccccc1F (stereo unspecified)	u	i	i	u	-27%	u
CN1CCN(C(=O)/C(=C/c2cn(S(=O)(=O)N(C)C)c3ccccc23)NC(=O)c2ccccc2F)CC1	-25%	i	i	1%	9%	u
Cc1ccc(P(=O)(c2ccc(C)cc2)[C@@H](NC(c2ccccc2)c2ccccc2)c2ccccc2)cc1	18µM*	u	21µM*	16µM*	15µM*	13µM*
CC(=O)N1CCc2c(sc3c2c(=O)n(-c2ccccc2)c(=O)n3CC(=O)c2ccccc2)C1	25%	i	u	x	x	-29%
CCOC(=O)Cc1cc(=O)n(-c2nc3ccccc3s2)[nH]1	-29%	i	i	-6%	-18%	18µM*
CS(=O)(=O)n1nc(-c2ccco2)nc1NCc1ccccc1Cl	u	i	i	x	x	18µM*
COc1ccc(C(C(=O)NC2CCCCC2)N(C(=O)Cc2c[nH]c3ccccc23)c2ccccc2C)cc1OC (stereo unspecified)	u	i	u	-21%	-18%	21µM*
COc1ccc(Cc2nnc(SCC(=O)c3c(N)n(C4CC4)c(=O)[nH]c3=O)o2)cc1	u	i	i	6%	8%[9.24 µM]	-14%
COCCCNC(=S)NC1CC2CCCC(C1)N2Cc1ccco1 (stereo unspecified)	-13%	i	i	u	0%	-11%
CC1CCC(C(=O)NC(C(=O)NCc2cccnc2)C(C)C)CC1 (stereo unspecified)	8%	i	21µM*	2%	1%	-17%
COc1ccc(/C=C/c2ccncc2)c2ccccc12	-21%	i	i	u	u	u
O=C(NCc1cccnc1)c1cccc(S(=O)(=O)Nc2ccc(F)cc2)c1	u	i	i	-14%	-5%	u
O=C(Nc1ccc(-c2nc3ccccc3s2)cc1)c1cc(-n2cnnc2)ccc1Cl	23µM*	u	i	11µM*	10µM*	13µM*
NC(=O)CCCn1c(C(=O)c2ccc(Cl)cc2)c2ccc([N+](=O)[O-])cc2[n+]1[O-]	3.7µM*	u	u	-12%	-25%	8.2µM*
Cc1n[nH]c(C)c1S(=O)(=O)N1CCCC(C(=O)NCc2cccs2)C1 (stereo unspecified)	-24%	i	i	0%	3%	4%

High-throughput results as filed in PubChem.
